test system: HepG2; assay: GSK_TCMDC: Percent inhibition of human HepG2 cell line. Test compounds present at 10uM.; format: functional

Compound | Inhibition
CS(=O)(=O)c1cccc(-c2cnc3[nH]cc(-c4ccc(C(=O)O)cc4)c3c2)c1 | 6%
Br.CC(CON1C(N)=NC(N)=NC1(C)C)Cc1ccc(Cl)cc1Cl (stereo not given) | 61%
O=C(Nc1cccc(-c2ccc(-c3nc4cc(C(F)(F)F)ccc4[nH]3)cc2)c1)c1cccnc1 | 73%
Cc1ccc(S(=O)(=O)N2CCCN(C(=O)c3cc(-c4ccccc4)[nH]n3)CC2)cc1 | 11%
Cc1nnc(NC(=O)c2cn(-c3ccccc3)nc2-c2ccccc2C)o1 | 37%
CN(C)CCNCc1cccc(-c2cccc(-c3nc4ccccc4[nH]3)c2)c1.O=C(O)C(F)(F)F | 7%
Cl.O=C(CNC1=NCCN1)Nc1ccc(NC(=O)Nc2ccc(NC(=O)CNC3=NCCN3)cc2)cc1 | 0%
CCN(CCCN1CCCCC1)c1cc(C)nc(Nc2ccc(C(F)(F)F)cc2)n1.O=C(O)C(F)(F)F | 26%
COCCNCc1ccc(-c2cccc(CNc3ccc(OC)cc3)c2)cc1.O=C(O)C(F)(F)F | 16%
COc1cc(N)c(Cl)cc1C(=O)NC1CCC(NCC2CCCCC2)CC1.Cl (stereo not given) | 18%
CC(C)CCN1CCC(Oc2cccc(NC(=O)c3ccc(C(F)(F)F)cc3)c2)CC1.O=C(O)C(F)(F)F | 39%
Nc1c2ccccc2nc2ccc(-c3ccccc3)cc12 | 100%
CC(C)CNCc1cccc(-c2ccccc2CN(C(=O)NCCc2ccccc2)C2CCN(Cc3ccccc3)CC2)c1.O=C(O)C(F)(F)F | 42%
CC(C)Cn1cc(C2CCN(CCN3CCC(CNC(=O)c4ccc(NC(=O)c5cc(Cl)cc(Cl)c5)cc4)CC3)CC2)c2ccccc21 | 53%
O=C(NCCCCCN1CCC(c2c[nH]c3ccccc23)CC1)Nc1cccc(Cl)c1 | 36%
CC(O)C(=O)O.CCOc1ccc2nc3cc(N)ccc3c(N)c2c1 | 8%
COc1ccc2nc(SC(C)C(=O)c3c[nH]c4ccccc34)[nH]c2c1 (stereo not given) | 0%
CC1(C)CCC(C)(C)c2c1ccc(C1CCN(CCCCNC(=O)c3ccc(-c4ccc(Cl)cc4)cc3)CC1)c2O | 100%

Compound | Inhibition
CN(C)CCC1CCN(CCS(=O)(=O)c2cccc(Nc3ccc(-c4cccc(F)c4)cn3)c2)CC1 | 94%
CN1CCC(C(=O)N(Cc2ccc(-c3ccc(CNCCc4ccc(S(C)(=O)=O)cc4)cn3)cc2)Cc2cccc(F)c2)CC1.O=C(O)C(F)(F)F | 10%
COc1ccc(S(=O)(=O)N(c2cc(Br)cc3c2OCC3)S(=O)(=O)c2ccc(OC)c(N3CCN(C)CC3)c2)cc1N1CCN(C)CC1 | 67%
O=C(Nc1cccc(CN2CCCN(Cc3ccc(O)cc3)CC2)c1)c1cc2ccccc2s1.O=C(O)C(F)(F)F | 27%
Cc1cc(N[C@@H](CC(C)C)C(=O)NCc2cccs2)nc(NCCc2cccs2)n1.O=C(O)C(F)(F)F | 0%
COc1ccc(NC(=O)[C@H](CC(C)C)Nc2cc(C)nc(NCc3ccccc3C)n2)cc1.O=C(O)C(F)(F)F | 12%
Cc1cccc(C)c1OC(=O)C(C)C(O)C1(Sc2ccccc2)CCN(C)CC1 (stereo not given) | 23%
Cc1noc(C)c1CN1Cc2ccccc2OC2(CCN(Cc3c[nH]c4cnccc34)CC2)C1.O=C(O)C(F)(F)F | 19%
CN(/N=C/C=C/c1ccc(Cl)cc1)c1nc(NCCc2ccc(O)cc2)nc(N2CCNCC2)n1 | 14%
COc1cccc(-c2csc(C(=O)NCC3CCN(Cc4ccc(C(C)(C)C)cc4)C3)c2)c1.O=C(O)C(F)(F)F (stereo not given) | 30%
CCN(CCCN1CCCCC1)c1cc(C)nc(Nc2ccc(C)cc2C(F)(F)F)n1.O=C(O)C(F)(F)F | 23%
Cc1oc(-c2ccc(Cl)cc2)cc1C(=O)NCCC1CCN(CCCCCNC(=O)/C=C/c2ccc(Cl)c(Cl)c2)CC1 | 100%
O=C(/C=C/c1ccc(Cl)c(Cl)c1)NC1CCC(CN2CCC(c3nc4cc(O)ccc4[nH]3)CC2)CC1 (stereo not given) | 41%
O=C(O)C(F)(F)F.Oc1ccc(CCNc2nc(NCCOc3cccc4ccccc34)nc(N3CCNCC3)n2)cc1 | 21%
O=C(/C=C/c1ccc(Cl)c(Cl)c1)NCCCCCN1CCCN(C(=O)Nc2cccc(Cl)c2)CC1 | 11%
Cc1nn(CCOC(=O)NC(NCC2COc3ccccc3O2)C(Cl)(Cl)Cl)cc1[N+](=O)[O-] (stereo not given) | 0%
CC(C)CNCc1cccc(-c2ccccc2CNC2CCN(Cc3ccccc3)CC2)c1.O=C(O)C(F)(F)F | 25%
